From PubChem
PK Bst: Pyruvate Kinase | Potency, µM | purified pyruvate kinase, luminescence ATP production; ribose 5-phosphate activator present at AC10 | AID 361, 2006 | 51,000 compounds, 1.2% hits; in the data active means potency below about 11 µM; inconclusive means mostly about 12 µM to 25 µM;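 the screen sought inhibitors and activators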;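 further: scaled between full activation by ribose 5 phosphate and full inhibition by luteolin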
ERK AVP block: qHTS Assay for Inhibitors of the ERK Signaling Pathway using a Homogeneous Screening Assay | HEK293-V1b, vasopressin-stimulated pERK AlphaScreen | Potency, µM (titrated, usually from 57.5 µM), for inactives: top-dose activity, negative = inhibition, usual class: inhibitors | 72,000 compounds, 0.99% hits | AID 995, 2007; further: nearly all actives have a fitted effect of over 55% in size
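HEK293 cells stably expressing V1b receptor, seeded overnight in 1% FBS, were treated with compounds for 30 min at 37C, then stimulated 5 min with 25 nM vasopressin; phospho-ERK read by AlphaScreen SureFire after lysis.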
Luciferase inh: qHTS Assay for Inhibitors of Firefly Luciferase. purified firefly luciferase, luminescence, 8 min. Potency, µM (highest dose often 57.1 µM), without a hit: top-dose activity change, negative = inhibition, hits mostly inhibitors. AID 411, 2009. 72,000 compounds, 2.2% hits. Luciferin 4-monooxygenase (Photinus pyralis), P08659; further: nearly all actives have a fitted effect of over 40% in size
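Substrate buffer containing 10 uM ATP (pH 7.2 imidazole, Mg2+, KCl, detergent, BSA) is dispensed, compound pinned in, then luciferase/luciferin detector mix added. After 8 min at ambient temperature, light output is measured.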
ALOX15 inhib: qHTS Assay for Inhibitors of 15-hLO (15-human lipoxygenase); purified 15hLO-1, xylenol orange hydroperoxide absorbance; Potency, µM (doses to about 57.1 µM), without a hit: at the top dose activity change, negative = inhibition, actives largely listed as inhibitors; 74,000 compounds, 1.4% hits; further: nearly all actives have a fitted effect of over 55% in size
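Readout: Fe(III)-xylenol orange absorbance, 573-to-405 nm ratio as reaction progress. Enzyme 40 nM purified human 15hLO-1, substrate 50 uM arachidonic acid, 6 min RT after 15 min compound preincubation; Hepes pH 7.5 buffer with Triton X-100.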
HADH2 inhib: qHTS Assay for Inhibitors of HADH2 (Hydroxyacyl-Coenzyme A Dehydrogenase, Type II); 73,000 compounds, 3.4% hits; 3-hydroxyacyl-CoA dehydrogenase type-2 (Homo sapiens), Q99714; recombinant HADH2, NADH fluorescence, beta-hydroxybutyryl-CoA; Potency, µM (titrated, usually from 57.1 µM), for inactives: top-dose activity change, negative = inhibition, most hits filed as inhibitors; further: nearly all actives have a fitted effect of over 60% in size
Target sequence (Q99714 whole entry, looked up, one chain of several): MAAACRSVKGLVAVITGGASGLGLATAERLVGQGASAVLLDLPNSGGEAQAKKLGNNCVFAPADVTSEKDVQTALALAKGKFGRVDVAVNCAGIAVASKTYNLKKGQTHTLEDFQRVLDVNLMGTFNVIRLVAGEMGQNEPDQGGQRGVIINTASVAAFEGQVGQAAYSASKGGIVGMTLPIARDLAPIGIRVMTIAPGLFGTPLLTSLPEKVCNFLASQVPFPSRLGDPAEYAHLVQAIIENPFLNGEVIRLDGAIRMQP
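Read-out: 360 nm excitation, 450 nm emission, kinetic over 4 min. Conditions: His-tagged human HADH2 20 nM, pH 9.0 Tris with Tween-20, 1 mM NAD+, 90 uM beta-hydroxybutyryl-CoA.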
HSD17B inhib: qHTS Assay for Inhibitors of HSD17B4, hydroxysteroid (17-beta) dehydrogenase 4; 3-hydroxyacyl-CoA dehydrogenase type-2 (Homo sapiens), Q99714; recombinant HSD17B10, NADH fluorescence kinetic; Potency, µM (highest dose often 57.1 µM), for the others: top-dose activity change, negative = inhibition, actives largely listed as inhibitors; 75,000 compounds, 7.6% hits;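 further: the protocol describes HADH2 (HSD17B10) and not the HSD17B4 of the title; nearly all actives have a fitted effect of over 70% in size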
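Enzyme plus compound, 15 min room temperature; substrate mix added (NAD+ 1 mM, beta-hydroxybutyryl-CoA 90 uM final); plates read kinetically for NADH fluorescence. HADH2 was His-tagged, E. coli-derived, 20 nM.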
* hit, by the source's call; i = inactive; ? = inconclusive; . = no result given; [ ] = dose if it differs, or a comment. Sampled rows, rich in hits. Any-hit rate of the full collection: about 11%. Unless noted, the call rests on the fitted dose curve; in most records, active means well fitted curve in the direction sought with a large enough effect; inconclusive means small, poorly fitted or top-dose-only effect, or another doubt; inactive means no such curve, though single readings can be large; an effect the other way counts as inactive or inconclusive. Unless noted, on the % scale 0 is the no-effect control and ±100 the full control effect; potency means the concentration at half of the fitted maximal effect.

SMILES	PK Bst	ERK AVP block	Luciferase inh	ALOX15 inhib	HADH2 inhib	HSD17B inhib
CCOC(=O)c1ccccc1N/C=C1\CCCC1=O	>11	5%	1%	-6%	-9%	25µM*
Cc1oc2ccc(OCC(N)=O)cc2c1C(=O)OC(C)C	>57	?	1%	-1%	2%	-2%
CCOc1ccc(-c2nc(C#N)c(NCC(C)C)o2)cc1	>26	.	-3%[25.5 µM]	.	.	.
Cc1cn([C@H]2C[C@H](N=[N+]=[N-])[C@H](CO)O2)c(=O)[nH]c1=O	.	-4%[11.5 µM]	1%[11.4 µM]	-2%[11.4 µM]	-4%[11.4 µM]	9%[11.4 µM]
COc1cc(-c2coc3cc(OC)c(OC)c(OC)c3c2=O)cc(OC)c1OC	.	-2%	.	4%	.	7%
O=C(Nc1ccc2c(c1)OCO2)N1CCN(c2ncccn2)CC1	>57	-17%	-15%	4%	-4%	0%
O=c1oc(-c2cccs2)nc2c1cnn2-c1ccccc1	.	-1%	-9%	-1%	?	32µM*
COC(=O)c1[nH]c2ccccc2c1NC(=O)CN1CCN(Cc2ccc3c(c2)OCO3)CC1	>57	-19%	1%	-11%	?	?
Cc1ccc(S(=O)(=O)N[C@H]2COC(=O)CC=C[C@@H](C)[C@H]3C=C[C@H](O)[C@@H](COC(=O)CC=C[C@H]2C)O3)cc1	.	-2%[11.5 µM]	1%[11.4 µM]	1%[11.4 µM]	6%[11.4 µM]	5%[11.4 µM]
CCc1ccc2[nH]c(=O)c(CN(CCCN3CCOCC3)C(=O)Nc3ccc(F)cc3)cc2c1	?	?	0%	16µM*	-3%	25µM*
CN(C)C=Nc1ncc2c3ccccc3n(Cc3ccccc3)c2c1C#N	>57	-2%	2%	-6%	32µM*	-5%
CN(Cc1ccco1)c1nc(-c2ccoc2)nc2ccccc12	.	-16%	-1%[2.29 µM]	13µM*	?	?
Cc1ccsc1C(=O)OCc1csc(-c2ccccc2)n1	7.1*	24%	7.9µM*	-9%	?	-21%
Cc1cnc(CNc2nc(-c3ccccc3Cl)nc3ccccc23)cn1	.	-4%	-4%[2.29 µM]	-3%	-8%	12%
C=N[C@H](C(=O)N[C@@H]1C(=O)N2[C@@H]1SC(C)(C)[C@@H]2C(=O)O)c1ccccc1	.	7%[25.7 µM]	11%[25.5 µM]	10%[25.6 µM]	-9%[25.6 µM]	2%[25.6 µM]
O=C(Nc1ccc(F)cc1)N(CCCN1CCOCC1)Cc1cc2cc3c(cc2[nH]c1=O)OCCO3	.	-20%	0%	-10%	?	32µM*
O=C(O)Cc1cccnc1	.	-10%[11.5 µM]	3%[11.4 µM]	15%[11.4 µM]	0%[11.4 µM]	-2%[11.4 µM]
Cc1ccc(C(C)C)c(OCC(=O)Nc2ccc(Cl)cn2)c1	>57	61%	2%	-19%	-2%	-3%
CCOC(=O)OCC1OC(c2ccccc2)C=CC1Oc1ccc2oc(=O)cc(C)c2c1 (stereo not given)	.	18%[11.5 µM]	.	-2%[11.4 µM]	?	4µM*
C[C@H](O/N=C1/[C@H]2O[C@@H]2[C@@H](O)[C@H]2[C@H]1CCn1c(=O)n(-c3ccccc3)c(=O)n12)c1cn([C@H](CO)Cc2ccccc2)nn1	.	18%[11.5 µM]	1%[11.4 µM]	16%[11.4 µM]	-8%[11.4 µM]	-3%[11.4 µM]
c1ccc(CNc2ncnc3ccccc23)cc1	>57	25µM*	0%	-36%	6%	-21%
Cc1cc(-c2ccccc2)n2ncc(C#N)c2n1	.	?	-1%	-5%	?	25µM*
Cc1cc2c(c(=O)n1Cc1ccco1)C(c1cccnc1)C(C#N)=C(N)O2 (stereo not given)	>57	-23%	3%	24%	-4%	-1%
O=C(Nc1ccc(N2CCOCC2)cc1)Nc1ccc2nc(-c3ccco3)c(-c3ccco3)nc2c1	>57	-23%	-2%	4µM*	25µM*	?
COc1cc(O)c2c(=O)c(O)c(-c3ccc(O)c(O)c3)oc2c1	.	2%	.	-78%	.	?
SMILES	PK Bst	ERK AVP block	Luciferase inh	ALOX15 inhib	HADH2 inhib	HSD17B inhib
O=C(OCC#CCSc1nnc(-c2cccc3ccccc23)o1)c1cccs1	>57	71%	0%	.	32µM*	32µM*
c1ccc(-c2csc3ncn4nnnc4c23)cc1	>57	?	-1%	2%	-10%	25µM*
Cc1cc(S(=O)(=O)Nc2ccccc2C(=O)O)ccc1Cl	?	-10%	4%	2%	0%	-25%
COc1cccc(Cn2c(=O)c(-c3ccc(F)cc3)nc3cnc(OC)nc32)c1	.	1%	0%[11.4 µM]	2%	-5%	10%
COc1ccc(O[C@H]2C=C[C@@H](c3ccccc3)O[C@H]2COC(=O)CC/C(C)=N\OC[C@@H](O)[C@H]2O[C@H]3OC(C)(C)O[C@H]3[C@@H]2O)cc1	.	5%[11.5 µM]	0%[11.4 µM]	3%[11.4 µM]	3%[11.4 µM]	-5%[11.4 µM]
CCOC(=O)c1sc(NC(=O)c2ccc(C)o2)nc1C	.	-25%	13µM*	-4%	-19%	-6%
CC1(C)C(=O)C2(CCCC2)C(=O)OC1c1ccco1 (stereo not given)	>57	-3%	0%	1%	-12%	10%
COC(=O)C/C=C1\c2ccccc2C(OC)C1C (stereo not given)	.	13%[11.5 µM]	.	7%[11.4 µM]	-6%[11.4 µM]	1%[11.4 µM]
CCOc1ccc2[nH]c(=O)c(C(c3nnnn3C3CCCCC3)N3CCN(CC)CC3)cc2c1 (stereo not given)	>57	24%	3%	-4%	?	-24%
COc1ccc(-c2noc(CSc3nc(N)c(-c4ccccc4)c(=O)[nH]3)n2)cc1	>57	13µM*	-5%	-26%	-4%	0%
c1ccc(-c2noc(-c3cccc4ccccc34)n2)cc1	i	97%	16µM*	1%	?	32µM*
Nc1cc2c(nc3c4ccccc4c(N)cc3[n+]2-c2cccc3ccccc23)c2ccccc12 (tested in a mixture with another compound)	.	?	-13%[11.4 µM]	-20%[11.4 µM]	-15%[11.4 µM]	-13%[11.4 µM]
CO[C@H]1COC(=O)C/C=C\[C@@H](C)COC(=O)[C@H]2CCCN2C(=O)C/C=C\[C@H]1C	.	14%[11.5 µM]	1%[11.4 µM]	1%[11.4 µM]	4%[11.4 µM]	-1%[11.4 µM]
COc1ccc(OC)c(/C=N/c2oc(-c3ccco3)c(-c3ccco3)c2C#N)c1	>11	-26%	-2%	?	20µM*	25µM*
COc1ccc(-n2c(N)c(C(=O)NCc3ccco3)c3nc4ccccc4nc32)c(OC)c1	>57	-18%	-1%	-11%	91%	32µM*
CCSc1nnc(C)n1-c1ccc(C(=O)O)cc1	6.6*	-13%	-1%	2%	?	1%
COc1ncc2ncc(=O)n(CCC#N)c2n1	.	-8%	1%[11.4 µM]	0%	-8%	2%
COc1cccc([C@@H]2Oc3ccc(OC)cc3/C(=N/O[C@@H](C)CN3CCCCc4nc(C)c(C)cc43)[C@@H]2O)c1	.	10%[11.5 µM]	1%[11.4 µM]	-12%[11.4 µM]	1%[11.4 µM]	1%[11.4 µM]
O=C(/C=C/N1CCOCC1)c1cc2ccccc2o1	.	1%	13µM*	-8%	-3%	-1%
Cn1cnc([N+](=O)[O-])c1Sc1nc(N)nc2c1ncn2[C@H]1C[C@H](O)[C@@H](CO)O1	.	16%[11.5 µM]	1%[11.4 µM]	17%[11.4 µM]	7%[11.4 µM]	9%[11.4 µM]
O[C@@H](c1cc([C@@]23C[C@H]4CC[C@@H]2C[C@H](C4)C3)nc2c(Cl)cc(Cl)cc12)[C@@H]1CCCCN1	.	5%[11.5 µM]	4%[11.4 µM]	11%[11.4 µM]	11%[11.4 µM]	9%[11.4 µM]
